Data as given in PubChem BioAssay (Tox21).
Several values for one entry are separate records, joined by “and”; a condition that tells them apart may be missing. Identical values can stand only once. Records with an inconclusive call do not appear. Entries that show only a call come without a potency. Some structures have more than one record in an assay (separate samples or runs), and their calls can disagree. Activity calls are given as the source filed them. Unless noted, calls follow the shape of the dose curve; as a rule, active = well fitted curve in the direction sought with a large enough effect in the repeat runs; inconclusive = weak or mixed curves; inactive = no such curve, though single readings can be large; an effect the other way counts as inactive or inconclusive.

What was measured:
[1] = qHTS assay for small molecule agonists of the p53 signaling pathway (AID 651631; calls by dose curve; also: nearly all actives have a fitted effect of over 15% in size)
In short: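 p53RE-bla HCT-116 cells; compounds 16 h, 37 °C; LiveBLAzer B/G FRET substrate 2 h RT; fluorescence intensity read-out, qHTS format.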

[2] = qHTS assay for small molecules that induce genotoxicity in human embryonic kidney cells expressing luciferase-tagged ATAD5 (AID 651632); also: nearly all actives have a fitted effect of over 15% in size
In short: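 Genotoxicity read-out via ATAD5-luciferase: HEK293T cells, 16 hr compound incubation at 37C, Amplite detection.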

[3] = qHTS assay for small molecule agonists of the p53 signaling pathway - cell viability (AID 651633; calls by dose curve; also: nearly all actives have a fitted effect of over 30% in size; also: potency is read from the fitted curve at half-maximal effect)
In short: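 Viability counter-read: CellTiter-Glo luminescence (30 min, room temperature) in the same p53RE-bla plates. These plates had been exposed to compounds for 16 h at 37 C.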

[4] = qHTS assay for small molecules that induce genotoxicity in human embryonic kidney cells expressing luciferase-tagged ATAD5 - cell viability (AID 651634; calls by dose curve; also: nearly all actives have a fitted effect of over 25% in size)
In short: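 Live-cell protease activity (CellTiter-Fluor, fluorescence) indicates viability. HEK293T cells with luciferase-tagged ATAD5; 15.5 hr compound treatment at 37C.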

[5] = qHTS assay for small molecule disruptors of the mitochondrial membrane potential - cell viability (AID 720634; calls by dose curve;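 also: human HepG2 liver cancer cells; series mostly up to about 83 µM; nearly all actives have a fitted effect of over 20% in size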)
In short: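 Human hepatoma HepG2 cells were treated for 1 hr with test chemicals, then given m-MPI dye and CellTiter-Glo. Cell viability reflects luminescence proportional to cellular ATP.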

[6] = qHTS assay to test for compound auto fluorescence at 590 nm (red) in HepG2 cells (AID 720674)
In short: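 We screened compounds on adherent HepG2 cells, incubating them for an hour at 37 C in 5% CO2 before reading emission at 590 nm under 540 nm excitation; values reflect equivalence to Rose Bengal sodium fluorescence.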

[7] = qHTS assay to test for compound auto fluorescence at 535 nm (green) in HepG2 cells (AID 720675)
[8] = qHTS assay to test for compound auto fluorescence at 460 nm (blue) in HEK293 cells (AID 720678)
In short: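 Intrinsic compound fluorescence is recorded in live HEK293 cultures after overnight incubation at 37C, 5% CO2, using excitation 405 nm and emission 460 nm. Values are referenced to triamterene.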

[9] = qHTS assay to test for compound auto fluorescence at 590 nm (red) in HEK293 cells (AID 720679)
In short: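 Red autofluorescence, HEK293 cells: 2,000 cells/well; attach 4-5 hr 37C; add 23 nL cpd or DMSO; incubate o/n 37C 5% CO2; read Ex540/Em590; Rose Bengal sodium reference.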

[10] = qHTS assay to test for compound auto fluorescence at 535 nm (green) in HEK293 cells (AID 720680)
[11] = qHTS assay to test for compound auto fluorescence at 460 nm (blue) in HEK293 cell free culture (AID 720681)
In short: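 Blue fluorescence (Ex 405/Em 460 nm, triamterene-equivalent) was read immediately after pin transfer of compound or DMSO into medium (DMEM, 10% FBS) without cells.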

[12] = qHTS assay to test for compound auto fluorescence at 535 nm (green) in HEK293 cell free culture (AID 720682)
In short: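 Cell-free medium (DMEM, 10% FBS) receives compound or DMSO by pintool. Plate read directly at Ex 485/Em 535 nm. Signal converted to fluorescein equivalency.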

[13] = qHTS assay to test for compound auto fluorescence at 590 nm (red) in HEK293 cell free culture (AID 720683)
In short: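 Red-channel autofluorescence of compounds in culture medium (DMEM, 10% FBS), no cells, measured at 540/590 nm. Rose Bengal sodium is the reference fluorophore for equivalence.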

[14] = qHTS assay to test for compound auto fluorescence at 590 nm (red) in HepG2 cell free culture (AID 720684)
In short: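 Steps: dispense MEM/10% FBS medium, no cells; pin compound or DMSO vehicle; read red channel, Ex/Em 540/590 nm. Output given as Rose Bengal sodium equivalents.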

[15] = qHTS assay to test for compound auto fluorescence at 460 nm (blue) in HepG2 cell free culture (AID 720685)
In short: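 Compound (23 nL) or DMSO pinned into cell-free MEM with 10% FBS; blue fluorescence read at 405/460 nm excitation/emission, expressed as auto-fluorescence equivalency to triamterene.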

[16] = qHTS assay to test for compound auto fluorescence at 535 nm (green) in HepG2 cell free culture (AID 720686)
[17] = qHTS assay to test for compound auto fluorescence at 460 nm (blue) in HepG2 cells (AID 720687)
In short: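 Blue-channel autofluorescence (Ex/Em 405/460 nm, triamterene-equivalent) was measured after 1 hr compound exposure at 37 C, 5% CO2. Cells were HepG2, plated overnight at 37 C in MEM plus 10% FBS.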

[18] = target: Glucocorticoid receptor (Homo sapiens) (UniProt P04150); assay: qHTS assay to identify small molecule agonists of the glucocorticoid receptor (GR) signaling pathway (AID 720691; active = well fitted activation curve with a large enough effect in the signal ratio in the repeat runs, not every such curve was filed as active; the % refers to the signal ratio)
In short: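 Beta-lactamase reporter activity, read as fluorescence intensity, was measured in GR-bla HeLa cells exposed to compounds for 18 h at 37 C and then loaded with LiveBLAzer B/G FRET substrate for 2 h at room temperature.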

[19] = qHTS assay for small molecule disruptors of the mitochondrial membrane potential (AID 720635); also: potency is read from the fitted curve at half-maximal effect
In short: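 Mitochondrial membrane potential tracked with Mito-MPS dye, red aggregates (ex 540/em 590 nm) against green monomers (ex 490/em 535 nm). Compound treatment 1 hr at 37C, dye 30 min in HepG2.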

[20] = target: Glucocorticoid receptor (Homo sapiens) (UniProt P04150); assay: qHTS assay to identify small molecule antagonists of the glucocorticoid receptor (GR) signaling pathway (AID 720692; active = well fitted inhibition curve with a large enough effect in the signal ratio in the repeat runs, not every such curve was filed as active; the % refers to the signal ratio)
In short: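 Fluorescence from cleaved LiveBLAzer B/G FRET substrate reports GRE-driven beta-lactamase in HeLa cells; compounds are tested against 5 nM dexamethasone (final) over 18 h at 37 C, substrate incubation 2 h at room temperature.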

Glucocorticoid receptor (Homo sapiens), sequence (P04150 whole entry, looked up): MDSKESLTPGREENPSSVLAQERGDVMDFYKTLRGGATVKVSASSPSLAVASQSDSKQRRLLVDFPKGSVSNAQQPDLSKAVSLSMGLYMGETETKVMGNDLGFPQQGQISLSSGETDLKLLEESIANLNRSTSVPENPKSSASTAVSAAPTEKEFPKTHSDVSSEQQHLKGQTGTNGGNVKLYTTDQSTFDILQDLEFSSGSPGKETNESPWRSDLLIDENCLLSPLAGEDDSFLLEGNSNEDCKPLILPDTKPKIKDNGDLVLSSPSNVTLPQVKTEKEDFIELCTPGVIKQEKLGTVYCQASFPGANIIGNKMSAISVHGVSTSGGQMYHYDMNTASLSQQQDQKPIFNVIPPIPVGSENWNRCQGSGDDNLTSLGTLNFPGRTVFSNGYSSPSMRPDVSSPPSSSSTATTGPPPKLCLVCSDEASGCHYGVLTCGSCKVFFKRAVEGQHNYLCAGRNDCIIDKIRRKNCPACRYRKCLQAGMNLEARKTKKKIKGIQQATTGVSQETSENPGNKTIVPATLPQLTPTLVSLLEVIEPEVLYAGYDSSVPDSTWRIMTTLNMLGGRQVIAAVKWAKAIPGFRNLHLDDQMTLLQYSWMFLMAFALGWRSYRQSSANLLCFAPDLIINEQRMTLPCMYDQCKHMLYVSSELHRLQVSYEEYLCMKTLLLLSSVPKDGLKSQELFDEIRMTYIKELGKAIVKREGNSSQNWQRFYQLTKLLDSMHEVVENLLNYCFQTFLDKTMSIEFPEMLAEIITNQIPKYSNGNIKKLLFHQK

| Compound | Potency [1] | outcome [2] | Potency [3] | Potency [4] | Potency [5] | outcome [6] | outcome [7] | outcome [8] | outcome [9] | outcome [10] | outcome [11] | outcome [12] | outcome [13] | outcome [14] | outcome [15] | outcome [16] | outcome [17] | Potency [18] | Potency [19] | Potency [20] |
| --- | --- | --- | --- | --- | --- | --- | --- | --- | --- | --- | --- | --- | --- | --- | --- | --- | --- | --- | --- | --- |
| ClCCCCl | inactive | inactive | inactive | inactive | inactive | inactive | inactive | inactive | inactive | inactive | inactive | inactive | inactive | inactive | inactive | inactive | inactive | inactive |  |  |
| O=C(Cl)C(Cl)(Cl)Cl | inactive | inactive | inactive | inactive | inactive | inactive | inactive | inactive | inactive | inactive | inactive |  | inactive | inactive | inactive | inactive | inactive | inactive | inactive |  |
| CCCCCCC(=O)CCCCCC/C=C/C[C@@H](O)[C@H](O)[C@@](N)(CO)C(=O)O | inactive | inactive | inactive | inactive | inactive | inactive | inactive | inactive | inactive |  | inactive | inactive | inactive | inactive | inactive | inactive | inactive | inactive | inactive | inactive |
| O=C1CCCCC1Cl (centres undefined) | inactive | inactive | inactive | inactive | inactive | inactive | inactive | inactive | inactive | inactive | inactive |  | inactive | inactive | inactive | inactive | inactive | inactive | inactive |  |
| CC(C)(C)c1cc(O)ccc1O | inactive | inactive | inactive and 29.8 µM (active) | inactive | inactive | inactive | inactive | inactive | inactive |  | inactive | inactive | inactive |  | inactive |  | inactive | inactive | inactive and 22.1 µM (active) | inactive |
| CC(C)N(Cc1ccccc1)C(=O)C(C)(C)C | inactive | inactive | inactive | inactive | inactive | inactive | inactive | inactive | inactive | inactive | inactive | inactive | inactive | inactive | inactive | inactive | inactive |  |  |  |
| C=CC(=O)OCCN(C)C | inactive | inactive | inactive | inactive | inactive | inactive | inactive | inactive | inactive | inactive | inactive |  | inactive |  | inactive | inactive | inactive | inactive | inactive | inactive |
| OP(O)c1ccccc1 | inactive | inactive | inactive | inactive | inactive | inactive | inactive | inactive | inactive |  | inactive | inactive | inactive | inactive | inactive | inactive | inactive | inactive | inactive | inactive |
| CON(C)C(=O)Nc1ccc(Br)cc1 | inactive | inactive | inactive | inactive | inactive | inactive | inactive | inactive | inactive | inactive | inactive | inactive | inactive | inactive | inactive | inactive | inactive | inactive |  |  |
| CCN(CCO)CCn1c(Cc2ccccc2)nc2c1c(=O)n(C)c(=O)n2C | inactive | inactive | inactive |  | inactive | inactive | inactive | inactive | inactive | inactive | inactive | inactive | inactive | inactive | inactive | inactive | inactive |  | inactive | inactive |
| c1ccc2c(c1)CCNC2 | inactive | inactive | inactive | inactive | inactive | inactive | inactive | inactive | inactive |  | inactive | inactive | inactive | inactive | inactive |  | inactive |  |  |  |
| COc1ccccc1OC | inactive | inactive | inactive | inactive | inactive | inactive | inactive | inactive | inactive |  | inactive |  | inactive | inactive | inactive |  | inactive | inactive |  | inactive |
| C=C(Cl)CCl | inactive | inactive | inactive |  | inactive | inactive | inactive | inactive | inactive | inactive | inactive | inactive | inactive | inactive | inactive | inactive | inactive |  | inactive | inactive |
| CCNP(=S)(OC)O/C(C)=C/C(=O)OC(C)C (centres undefined) | inactive | inactive | inactive | inactive |  | inactive | inactive | inactive | inactive | inactive | inactive |  | inactive | inactive | inactive |  | inactive | inactive |  | inactive |
| CC(C)C(C)(N)C#N (centres undefined) | inactive | inactive | inactive | inactive | inactive | inactive | inactive | inactive | inactive | inactive | inactive | inactive | inactive | inactive | inactive |  | inactive | inactive |  | inactive |
| NC1(c2ccccc2)CCCCC1 | inactive | inactive | inactive | inactive | inactive | inactive | inactive | inactive | inactive |  | inactive | inactive | inactive | inactive | inactive | inactive | inactive |  |  |  |
